According to PubChem BioAssay:
Activity calls are given as the source filed them.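 Rule for the calls, unless noted: active = inhibition at or above 50% at 10 µM; inactive = inhibition below 50%.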

How the values were obtained:
[1] = inhibitors of TNFa-induced NFkB p65 translocation, primary screen, imaging, HUVEC, MLSMR starter and 10KST1 sets (AID 438;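 active = inhibition above 20% together with a positive visual image hit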;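 note: compound added about 3h40 before a 20 min TNFalpha stimulation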;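 for inhibition: signal is the nuclear over cytoplasmic p65 intensity ratio per well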); conditions: HUVEC TNFa-induced p65 nuclear translocation; cell count: measured here: nuclei count (cytotoxicity indicator), at 2.08 µM; inhibition: at 2 µM, stronger effect = higher value, 0% TNFa-plus-vehicle, 100% no-TNFa wells
[2] = reduction of polyQ htt aggregates in cells – imaging, exon1htt(103Q)mCFP cells, high-content imaging, primary screen (AID 483;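 active = visual image review flags a hit and inhibition of aggregation exceeds 20%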;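 note: compound exposure lasted 3 days before fixation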;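 for nuclei count: percent of the per-plate median nuclei count of sample wells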); conditions: exon1htt(103Q)mCFP cell line, aggregate imaging, at 2 µM; inhibition of aggregation: stronger effect = higher value; nuclei count: measured here: cell count, toxicity
[3] = endothelial E-selectin expression blockers – imaging, HUVEC, immunofluorescence, MLSMR starter and 10KST1 sets, primary screen (AID 487;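 active = visually confirmed hit in the image check and inhibition above 20%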;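 for inhibition: signal is fraction of cell area covered by stained E-selectin grains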;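 for nuclei count: 100% = median nuclei count of all wells on the same plate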); conditions: HUVEC TNFalpha-induced E-selectin immunofluorescence imaging, at 2 µM; inhibition: stronger effect = higher value; nuclei count: measured here: cell number, toxicity
[4] = molecular target: Voltage-gated potassium channel subunit beta-2 (Rattus norvegicus) (UniProt P62483); test: inhibitors of rat Kvbeta2 reductase activity – biochemical, NADPH fluorescence, primary screen (AID 622;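 active = fluorescence slope higher than the sample average by over 3 SD, cut at about -0.22 in these data, passing the limit was not always enough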;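 note: slope of raw intensity against log time taken from 70 to 1610 s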); conditions: recombinant KvBeta, 4-cyanobenzaldehyde reduction, at 10 µM, stronger effect = higher value
Voltage-gated potassium channel subunit beta-2 (Rattus norvegicus), sequence (P62483 whole entry, looked up): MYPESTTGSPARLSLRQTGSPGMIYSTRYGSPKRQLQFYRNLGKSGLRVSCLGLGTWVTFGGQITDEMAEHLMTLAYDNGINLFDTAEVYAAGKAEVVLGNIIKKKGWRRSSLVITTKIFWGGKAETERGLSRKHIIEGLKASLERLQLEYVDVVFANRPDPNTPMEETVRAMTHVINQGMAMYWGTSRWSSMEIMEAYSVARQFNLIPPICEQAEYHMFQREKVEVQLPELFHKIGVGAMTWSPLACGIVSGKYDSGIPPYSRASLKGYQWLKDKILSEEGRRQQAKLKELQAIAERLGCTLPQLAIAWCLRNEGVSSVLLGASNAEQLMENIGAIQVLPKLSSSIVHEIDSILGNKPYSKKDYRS

[5] = molecular target: Voltage-gated potassium channel subunit beta-2 (Rattus norvegicus) (UniProt P62483); test: enhancers of rat Kvbeta2 NADPH turnover – biochemical, NADPH fluorescence, primary screen (AID 623;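 active = NADPH fluorescence slope more negative than the mean of all samples by about 3 SD, 99.7% confidence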;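 note: fluorescence intensity change per second fitted from 20 to 320 s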); conditions: Recombinant KvBeta, NADPH fluorescence decrease slope, 10 min; at 10 µM; stronger effect = lower value
[6] = molecular target: Alpha-2C adrenergic receptor (Homo sapiens) (UniProt P18825); test: compounds altering alpha2C-coupled GIRK flux – cell-based, HEK293 alpha2C/GIRK1/2, thallium flux, primary screen (AID 624;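 active = fluorescence slope after compound addition differing from the mean of all screened samples at 99.7% confidence, in either direction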;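 note: slope of fluorescence ratio to pre-addition baseline per second over 15 to 24 s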); conditions: thallium flux BTC fluorescence, at 10 µM, actives lie on both sides
Alpha-2C adrenergic receptor (Homo sapiens), sequence (P18825 whole entry, looked up): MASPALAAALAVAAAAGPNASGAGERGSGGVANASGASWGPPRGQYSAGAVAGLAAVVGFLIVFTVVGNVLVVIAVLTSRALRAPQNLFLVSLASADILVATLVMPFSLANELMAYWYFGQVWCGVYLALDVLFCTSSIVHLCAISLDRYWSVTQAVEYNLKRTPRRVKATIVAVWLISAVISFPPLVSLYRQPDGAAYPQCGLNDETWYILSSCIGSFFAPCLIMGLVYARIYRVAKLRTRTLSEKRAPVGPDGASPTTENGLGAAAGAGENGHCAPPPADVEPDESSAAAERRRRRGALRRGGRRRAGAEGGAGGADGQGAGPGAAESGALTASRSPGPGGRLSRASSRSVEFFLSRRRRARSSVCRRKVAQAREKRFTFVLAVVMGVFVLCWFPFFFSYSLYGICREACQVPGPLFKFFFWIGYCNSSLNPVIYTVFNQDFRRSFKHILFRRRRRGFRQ

[7] = blockers of RIG-like receptor reporter activation – cell-based, Sendai virus stimulus, luciferase, 10K MLSCN set, TLR/RLR signaling modifier project, primary screen (AID 602276); conditions: HEK293 RL24 IRF3 luciferase reporter, at 10 µM, stronger effect = higher value;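 note: firefly luciferase from ISG56 promoter only with Renilla not read in this screen; 0% = Sendai virus plus DMSO and 100% = medium plus DMSO without virus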
[8] = TLR3 IRF3 reporter activation blockers – cell-based, poly I:C stimulus, luciferase, 10K MLSCN set, primary screen (AID 602277;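 active = inhibition of the reporter signal at or above 50%; inactive = inhibition below 50%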); conditions: HEK293-TLR3 RL24 IRF3 luciferase reporter, at 10 µM, stronger effect = higher value

SMILES	cell count [1]	inhibition [1]	inhibition of aggregation [2]	nuclei count [2] [%]	inhibition [3]	nuclei count [3] [%]	fluorescence slope [4]	NADPH fluorescence slope [5]	slope [6]	inhibition [7]	inhibition [8]
O=C(CCN1C(=O)COc2ccccc21)N1CCN(c2ccccn2)CC1	690	-8.6% (inactive)	-0.4% (inactive)	101	-176% (inactive)	132	-0.591 (inactive)	5.1e-07 (inactive)	0.00618 (inactive)	10.4% (inactive)	14.6% (inactive)
O=C(Nc1cccnc1)c1ccc2c(c1)OCO2	696	-16.9% (inactive)	19.5% (inactive)	80.6	-9.7% (inactive)	110	-0.515 (inactive)	-3.5e-05 (inactive)	0.00618 (inactive)	-19.3% (inactive)	-49.8% (inactive)
Cc1cc(CN2CCN(CCC#N)CC2)c(O)c(C2(C)CCCCC2)c1	527	-12.3% (inactive)	5.3% (inactive)	98.4	-197% (inactive)	90.4	-0.541 (inactive)	4e-05 (inactive)	0.00432 (inactive)	-14.9% (inactive)	4.95% (inactive)
Cc1nn(C(=O)c2ccoc2C)c(N)c1-c1ccccc1	764	-1.1% (inactive)	-13.8% (inactive)	132	-25.3% (inactive)	116	-0.534 (inactive)	-4.2e-05 (inactive)	0.007 (inactive)	-27.9% (inactive)	-123% (inactive)
O=C(Nc1ccc2c(c1)OCCO2)C1CCCN(S(=O)(=O)c2cnc[nH]2)C1 (centres undefined)	628	4.1% (inactive)	-8% (inactive)	102	-29.5% (inactive)	114	-0.563 (inactive)	-4.5e-07 (inactive)	0.00662 (inactive)	-16.1% (inactive)	-6.55% (inactive)
CCc1ccc(NC(=O)CS(=O)CC(=O)NCC2OCCc3ccccc32)cc1 (centres undefined)	698	-4.5% (inactive)	6.4% (inactive)	102	-119% (inactive)	114	-0.415 (inactive)	-3.6e-05 (inactive)	0.00515 (inactive)	9.39% (inactive)	13.4% (inactive)
CC1=C(C(=O)Nc2ccccc2C)C2(CCCC2)C(C(N)=O)C(=O)N1 (centres undefined)	683	0% (inactive)	-25.1% (inactive)	99	-126% (inactive)	106	-0.483 (inactive)	-4.6e-05 (inactive)	0.0058 (inactive)	13.6% (inactive)	17.8% (inactive)
COCCSc1ccccc1C(=O)Nc1nncs1	659	-27.6% (inactive)	-7.4% (inactive)	99.6	-60.7% (inactive)	112	-0.598 (inactive)	-2.1e-05 (inactive)	0.00672 (inactive)	-7.19% (inactive)	2.28% (inactive)
CCn1cc(C(C)NC(=O)COc2ccc(Cl)cc2C)c(C)n1 (centres undefined)	713	-14.6% (inactive)	0.6% (inactive)	130	-64.7% (inactive)	105	-0.404 (inactive)	-2.9e-05 (inactive)	0.00313 (inactive)	1.5% (inactive)	14.6% (inactive)
C=C(Cl)COC(=O)[C@H]1C2C=CC(C2)C1C(=O)O (some centres undefined)	347	-5% (inactive)	-18.6% (inactive)	96.9	-29.7% (inactive)	124	-0.435 (inactive)	5.3e-05 (inactive)	0.00591 (inactive)	-6.49% (inactive)	2.25% (inactive)
O=C(NCc1ccco1)c1ccccc1Nc1ccc(F)cc1	575	-7.2% (inactive)	47.6% (active)	67.1	-30.4% (inactive)	103	-0.308 (inactive)	-5e-05 (inactive)	0.00433 (inactive)	5.52% (inactive)	-2.76% (inactive)
COc1ccc2c(c1)C(=O)N(c1ccccc1OC)C(=O)C2	320	-3.9% (inactive)	-3.2% (inactive)	80.8	-22% (inactive)	110	-0.401 (inactive)	-3.7e-05 (inactive)	0.0052 (inactive)	14.7% (inactive)	10.2% (inactive)
Cc1nnc(N2C(=O)c3oc4ccccc4c(=O)c3C2c2ccco2)s1 (centres undefined)	804	-5.5% (inactive)	8.3% (inactive)	98.1	-28.9% (inactive)	124	-0.579 (inactive)	-2.5e-05 (inactive)	0.00589 (inactive)	12.3% (inactive)	13.8% (inactive)
CC(C)(C)OC(=O)N1CC=C2C(C#N)=C(N)C(C#N)(C#N)C(c3cccs3)C2C1 (centres undefined)	828	2.4% (inactive)	16.5% (inactive)	102	-132% (inactive)	106	-0.476 (inactive)	-2.5e-05 (inactive)	0.00419 (inactive)	13.2% (inactive)	8.03% (inactive)
O=C(Cc1cccs1)NCc1ccc(F)cc1	458	2.4% (inactive)	10.1% (inactive)	107	56.1% (active)	93.3	-0.408 (inactive)	-3.6e-06 (inactive)	0.00459 (inactive)	-18.8% (inactive)	-36.3% (inactive)
Cc1nc2ccc(C(=O)c3ccccc3)cc2[nH]1	411	7.2% (inactive)	18.6% (inactive)	69.6	-8.7% (inactive)	105	-0.389 (inactive)	2.4e-05 (inactive)	0.00371 (inactive)	-30.7% (inactive)	-56.7% (inactive)
CCOC(=O)Cn1c(CCC(=O)O)ccc1-c1ccc(F)cc1	584	-5% (inactive)	-12.4% (inactive)	98.2	-54.4% (inactive)	97.7	-0.548 (inactive)	-2.7e-05 (inactive)	0.00704 (inactive)	15.5% (inactive)	39.4% (inactive)
CNC(=O)CSc1nnc(-c2ccc(S(=O)(=O)N3CCCC3)cc2)n1-c1cccc(C)c1C	643	-2.4% (inactive)	-15.2% (inactive)	108	-87.7% (inactive)	106	-0.458 (inactive)	-4.2e-05 (inactive)	0.00667 (inactive)	12.2% (inactive)	33.2% (inactive)
CCCOc1ccc(NC2=CC(=O)CC(C)(C)C2)cc1	342	3.8% (inactive)	-7.1% (inactive)	119	-89.3% (inactive)	117	-0.405 (inactive)	-4.9e-05 (inactive)	0.00457 (inactive)	-1.23% (inactive)	-12.8% (inactive)
